The values that follow come from PubChem BioAssay (Tox21).

Results filed as inconclusive are left out. Unmarked numbers belong to inactive results. The source made the active and inactive calls. Unless noted, calls come from the whole dose curve; as a rule, active = well fitted curve in the direction sought with a large enough effect in the repeat runs; inconclusive = weak or mixed curves; inactive = no such curve, though single readings can be large; an effect the other way counts as inactive or inconclusive.

Assay [1] addresses Peroxisome proliferator-activated receptor gamma (Homo sapiens) (UniProt P37231). Put plainly: qHTS assay to identify small molecule agonists of the peroxisome proliferator-activated receptor gamma (PPARg) signaling pathway (AID 743094; active = well fitted activation curve with a large enough effect in the signal ratio in the repeat runs, not every such curve was filed as active; the % refers to the signal ratio). The method, boiled down: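 Quantitative HTS agonist mode: stable HEK293H line with UAS-beta-lactamase reporter under PPARg control, 17 h compound exposure at 37C, fluorescence after 1 h FRET substrate loading at room temperature.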
(In qHTS, concentration-response curves come from the screen itself.)

Assay [2] shares this target. In words: qHTS assay to identify small molecule antagonists of the peroxisome proliferator-activated receptor gamma (PPARg) signaling pathway (AID 743191; calls by dose curve; note: series mostly up to about 63 µM; nearly all actives have a fitted effect of over 30% in size). Put shortly: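 GeneBLAzer PPARg UAS-bla HEK293H cells carrying a UAS-driven beta-lactamase reporter were plated at 3000 cells/well, preincubated 5 h at 37C, then given compound for 17 h at 37C; LiveBLAzer B/G FRET substrate was read after 1 h at room temperature.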

Assay [3] is described as follows: qHTS assay to identify small molecule antagonists of the peroxisome proliferator-activated receptor gamma (PPARg) signaling pathway - cell viability counter screen (AID 743194). Note: nearly all actives have a fitted effect of over 55% in size. The method, boiled down: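 PPARg-UAS-bla HEK293H cells were plated, rested 5 h at 37 C, then treated with compounds plus rosiglitazone (50 nM final) for 17 h at 37 C; viability was then read by CellTiter-Glo luminescence after 30 min at room temperature.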

The nature of assay [4]: qHTS assay for small molecule agonists of the antioxidant response element (ARE) signaling pathway (AID 743202; active = well fitted activation curve with a large enough effect in the signal ratio in the repeat runs, not every such curve was filed as active; the % refers to the signal ratio; note: potency is the fitted concentration of half-maximal effect). The method, boiled down: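 Read-out: LiveBLAzer B/G FRET substrate fluorescence after 2 h at room temperature, following 16 h compound treatment at 37 C of HepG2 cells carrying an ARE-driven beta-lactamase reporter.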
A short description of assay [5]: qHTS assay for small molecule agonists of the antioxidant response element (ARE) signaling pathway - cell viability counter screen (AID 743203; calls by dose curve; note: nearly all actives have a fitted effect of over 55% in size). Put shortly: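 Seeded at 2,000 cells/well, ARE-bla HepG2 cells were incubated 5 hrs before compound addition. After 16 hrs of treatment at 37C with 5% CO2, CellTiter-Glo reagent was added and luminescence read 30 min later.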

A short description of assay [6]: qHTS assay to identify small molecule agonists of the peroxisome proliferator-activated receptor delta (PPARd) signaling pathway - cell viability counter screen (AID 743211). Note: nearly all actives have a fitted effect of over 55% in size. Put shortly:
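Viability was measured as CellTiter-Glo luminescence (30 min, room temperature) in the same wells as the beta-lactamase readout. GeneBLAzer PPARd UAS-bla HEK293H cells received compound after 5 h plating and were incubated 17 h at 37 C.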

Assay [7] can be described thus: qHTS assay for small molecule activators of the heat shock response signaling pathway - cell viability counter screen (AID 743209). Note: nearly all actives have a fitted effect of over 50% in size. Note: potency is the fitted concentration of half-maximal effect. The method, boiled down: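 First, HSE-bla HeLa cells were seeded at 1500 cells/well and kept overnight at 37 C. Next, compounds were pinned in and incubated 5 h. After the FRET substrate step, CellTiter-Glo was added and luminescence read 30 min later.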

A short description of assay [8]: qHTS assay for small molecule activators of the heat shock response signaling pathway (AID 743210; active = well fitted activation curve with a large enough effect in the signal ratio in the repeat runs, with a control signal flat, not every such curve was filed as active; the % refers to the signal ratio; note: series mostly up to about 63 µM). The method, boiled down: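 HSE-bla HeLa cells (beta-lactamase reporter under heat shock response elements) were exposed to compounds for 5 h at 37 C, then loaded with LiveBLAzer B/G FRET substrate for 2.5 h at room temperature before fluorescence reading.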
Assay [9] can be described thus: qHTS assay to identify small molecule that activate the aryl hydrocarbon receptor (AhR) signaling pathway - cell viability counter screen (AID 743086).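 Note: HepG2 liver cells carrying the AhR DRE luciferase reporter; series mostly up to about 70 µM; nearly all actives have a fitted effect of over 45% in size.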 The method, boiled down: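 HepG2-AhR-luc (HG2L7.5c1) cells, 4000/well, were preincubated 5 h at 37C, exposed to compound in qHTS format for 24 hr at 37C, then given CellTiter-Fluor for 30 min; viability was read as fluorescence in the reporter wells.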

Sequence of Peroxisome proliferator-activated receptor gamma (Homo sapiens) (P37231 whole entry, looked up): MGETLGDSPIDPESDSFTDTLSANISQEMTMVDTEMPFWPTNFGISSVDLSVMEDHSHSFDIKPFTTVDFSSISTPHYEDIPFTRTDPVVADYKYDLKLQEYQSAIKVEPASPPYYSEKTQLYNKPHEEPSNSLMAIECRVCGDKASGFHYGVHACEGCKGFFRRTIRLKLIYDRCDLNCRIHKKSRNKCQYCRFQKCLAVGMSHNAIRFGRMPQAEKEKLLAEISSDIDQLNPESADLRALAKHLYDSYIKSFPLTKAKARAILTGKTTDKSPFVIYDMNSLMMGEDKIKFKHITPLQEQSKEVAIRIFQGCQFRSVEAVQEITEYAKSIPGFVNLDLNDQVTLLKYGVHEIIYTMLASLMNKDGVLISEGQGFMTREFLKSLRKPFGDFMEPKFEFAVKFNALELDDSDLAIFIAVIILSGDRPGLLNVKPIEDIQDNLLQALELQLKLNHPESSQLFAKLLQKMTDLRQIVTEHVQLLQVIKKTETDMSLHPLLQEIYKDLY

`CC(C)C[P+](C)(CC(C)C)CC(C)C`: the outcome in assay [1], in assay [2], in assay [3], in assay [5] and in [6] was inactive. Besides, in assay [4], the Potency entry was “inactive”.
As for `CCCCCCCC(=O)N(C)C`, the molecule was classed as inactive in [1], in assay [2], in assay [3], in assay [5], in assay [8] and in assay [6]. Besides, the Potency entry in assay [4] and in assay [7] was “inactive” in each case.
Regarding `CCCCC(O)/C=C(C)/C=C/C=C/C(=O)N1CCCC1=O` (configuration not stated), the result in [2], in assay [3], in assay [5], in assay [8] and in assay [6] was inactive. The Potency entry in assay [7] is “inactive”.
Consider `O=C(O)Cc1ccccc1Oc1ccc(Cl)cc1Cl`, for which the molecule was classed as inactive in assay [1], in [3], in assay [5], in assay [8] and in assay [6]. In addition, in [7], the Potency entry was “inactive”.
Take `CCCC(=O)OC`: the molecule was classed as inactive in [9], in [2], in [3], in assay [5], in assay [8] and in assay [6]. Further, the Potency entry in [4] and in assay [7] was “inactive” each time.
Consider `C[C@@H]1CCC[C@H](C)N1CCCC(O)(c1ccccc1)c1ccccn1` (some centres not stated), for which the molecule was classed as inactive in assay [2], in assay [3], in assay [5], in assay [8] and in assay [6]. The Potency result in assay [4] and in assay [7] was “inactive” throughout.
Take `CNC(=O)c1c(I)c(NC(C)=O)c(I)c(C(=O)O)c1I`: the molecule was called inactive in [3], in assay [5] and in [8].
`CCOC(=O)CN1CCCC1=O`: the outcome in assay [3], in [5], in assay [8] and in assay [6] was inactive. Besides, the Potency entry in assay [4] and in assay [7] was “inactive” throughout.
Regarding `Cc1cc2c(cc1CC(=O)c1sccc1S(=O)(=O)Nc1onc(C)c1Cl)OCO2`, the call in assay [3], in assay [5], in [8] and in [6] was inactive. Also, in assay [7], the Potency result was “inactive”.
`CC(=O)O[C@@H]1CC2C3CCc4cc(OC(=O)c5ccccc5)ccc4C3CCC2(C)[C@H]1OC(C)=O` (some centres not stated): the molecule was classed as inactive in assay [3], in assay [5], in assay [8] and in [6]. Also, the Potency entry in [4] and in assay [7] was “inactive” each time.
As to `CCN(CC)CC(=O)Oc1ccc(NC(C)=O)cc1`, the outcome in assay [2], in [3], in assay [5], in [8] and in assay [6] was inactive. For the same molecule, in assay [7], the Potency entry is “inactive”.
For `Cc1cc(=O)oc2cc(O[C@@H]3SC[C@@H](O)[C@H](O)[C@H]3O)ccc12`, the molecule was classed as inactive in assay [2], in assay [3], in [5], in assay [8] and in assay [6]. In addition, the Potency result in [4] is “inactive”.
For `CCCc1ncc(C(=O)O)s1`, the outcome in [2], in [3], in assay [5], in assay [8] and in assay [6] was inactive. Besides, the Potency entry in [4] was “inactive”.
On to `COc1cc(S(N)(=O)=O)cc(C(=O)O)c1OC`, for which the molecule was called inactive in assay [2], in assay [3], in assay [5], in assay [8] and in assay [6]. Further, the Potency entry in assay [4] and in [7] was “inactive” each time.
`COc1ccccc1N1CCN(CC(O)COc2cc(OC)c(OC)c(OC)c2)CC1` (configuration not stated): the call in assay [2], in assay [3], in assay [5], in [8] and in assay [6] was inactive. The Potency result in [7] is “inactive”.
For the molecule `CC(=O)OCC(=O)[C@@]1(O)CC[C@H]2[C@@H]3CCC4=CC(=O)C=C[C@]4(C)[C@H]3[C@@H](O)C[C@@]21C`, the molecule was classed as inactive in [9], in assay [3], in [5] and in assay [6]. Moreover, the Potency result in assay [4] was “inactive”.
Take `CC(C)C(=O)Nc1cccc(C2CN3CCSC3=N2)c1` (configuration not stated): the molecule was classed as inactive in [3], in assay [5] and in assay [8]. The Potency entry in [7] was “inactive”.
Regarding `N#Cc1cc(NC(=O)C(=O)O)c(Cl)c(NC(=O)C(=O)O)c1`, the molecule was called inactive in assay [2], in assay [3], in assay [5], in assay [8] and in assay [6]. In assay [4], the Potency entry is “inactive”.
Consider `CCCCCCCCCCCBr`, for which the call in [9], in assay [1], in assay [3], in [5], in assay [8] and in assay [6] was inactive. In addition, in assay [7], the Potency entry is “inactive”.
`Cc1cc(N)no1`: the molecule was classed as inactive in [3], in assay [5], in [8] and in assay [6]. In [7], the Potency result was “inactive”.
Regarding `CC(=O)/C=C/C=C1/C2CCC(C2)C1(C)C` (configuration not stated), the molecule was classed as inactive in assay [2], in assay [3], in assay [5], in assay [8] and in assay [6]. In addition, the Potency result in assay [4] was “inactive”.
In the case of `O=C1Nc2ccccc2C1=O`, the result in [9], in [5], in assay [8] and in [6] was inactive. Besides, in assay [4], the Potency was 27.1 µM (active). In addition, in assay [7], the Potency result is “inactive”.
Regarding `NNC(=O)CCCCC(=O)NN`, the molecule was classed as inactive in assay [1], in [2], in assay [3], in [5], in assay [8] and in assay [6]. Also, the Potency result in assay [4] and in assay [7] was “inactive” in each case.
On to `Nc1nc(Cl)cc(Cl)n1`, for which the outcome in assay [1], in assay [3], in [5] and in assay [6] was inactive. For the same molecule, the Potency in assay [7] was 55 µM (active).
For the molecule `C[C@]12C=CC(=O)C=C1[C@@H](F)C[C@@H]1[C@@H]2[C@@H](O)C[C@@]2(C)[C@H]1CC[C@]2(O)C(=O)CO`, the result in [1], in [2], in assay [5] and in [8] was inactive. Further, the Potency entry in assay [4] and in [7] was “inactive” in each case.
`O=C1CCCc2c(O)cccc21`: the call in [2], in assay [3], in assay [5], in [8] and in assay [6] was inactive.
For `CCNC(=O)C(C)OC(=O)Nc1ccccc1` (configuration not stated), the molecule was classed as inactive in assay [9], in assay [2], in [3], in assay [5] and in assay [8]. The Potency entry in assay [4] and in [7] was “inactive” throughout.
On to `COC(=O)c1ccc(NC(C)=O)cc1OC`, for which the molecule was classed as inactive in assay [2], in assay [3], in [5], in assay [8] and in [6]. Further, the Potency result in assay [4] was “inactive”.
Consider `CC(C)(C)c1ccc(C(=O)CCCCl)cc1`, for which the molecule was called inactive in [3], in assay [5] and in [8]. For the same molecule, the Potency entry in assay [4] and in [7] was “inactive” in each case.
Take `NNC(=O)OCc1ccccc1`: the molecule was called inactive in assay [1], in [3], in assay [5] and in assay [8]. In addition, in assay [7], the Potency entry is “inactive”.
With `COC(=O)c1cc(Cl)c(NC(C)=O)cc1OC`, the outcome in [2], in assay [3], in [5] and in [8] was inactive.
